# Assay results as given in PubChem BioAssay (Tox21).
# Records with an inconclusive call do not appear. Activity calls are given as the source filed them. Calls come from the whole dose curve; as a rule, active = well fitted inhibition curve with a large enough effect in the repeat runs; inconclusive = weak or mixed curves; inactive = no such curve, though single readings can be large or run the other way.
# Molecular target: Cytochrome P450 1A2 (Homo sapiens) (UniProt P05177)
# Experiment: Cytochrome P450 Family 1 Subfamily A Member 2 (CYP1A2) small molecule antagonists: luciferase reporter qHTS assay (AID 1671199); note: nearly all actives have a fitted effect of over 50% in size
# Conditions: P450-Glo CYP1A2 enzyme, luciferin luminescence, 1 h; series mostly up to 115 µM; activity change, negative = inhibition: at the top concentration
# Excerpt: National Center for Advancing Translational Sciences [NCATS]
# U.S. Environmental Protection Agency [EPA]
# National Institutes of Environmental Health Sciences [NIEHS]
# National Toxicology Program [NTP]
# U.S. Food and Drug Administration [FDA]
# Cytochrome P450 (CYP) enzymes are membrane-bound hemeproteins that play a key role in metabolism of drugs and xenobiotics. Evaluation of the effect of chemicals on CYP isozymes is useful to minimize the adverse drug reactions and toxicities in drug development process. Tox21 chemicals were tested for their effect on CYP enzyme activities by using P450-Glo (TM) screening systems (Promega Corporation, Madison, WI). These systems provide a luminescent method containing proluciferin substrates and are converted to luciferin products by CYP isozymes. The luciferin products formed are detected with a luciferin detection reagent, and the amount of light produced is proportional to CYP activity. P450-Glo (TM) CYP1A2 screening system (Catalog. No. V9770) was used to detect the compounds that interfere in CYP1A2 activity. The positive control compound used for CYP1A2 assay is furafylline (Sigma-Aldrich, St. Louis, MO).
# Tox21 Assay Protocol Summary:
# Two ul of enzyme-substrate mix was dispensed into medium binding white/solid 1536-well plates (Greiner Bio-One North America Inc., Monroe, NC) using a BioRaptr Flying Reagent Dispenser (FRD, Beckman Coulter, Brea, CA). Compounds dissolved in DMSO and positive control (furafyllline) were transferred to the assay plates at 23 nl using a Pintool station (Wako, San Diego, CA). The assay plates were incubated at room temperature for 10 min. Then 2 ul of NADPH regeneration solution was added to each well of the assay plates using an FRD and incubated at room temperature for 1 h. The reaction was stopped by adding 4 ul of detection reagent using an FRD and after 20 min incubation at room temperature the luminescence signal was measured using a ViewLux plate reader (Perkin Elmer, Shelton, CT). Data were expressed as relative luminescence units.
# % is set by controls: 0 for no effect and ±100 for the full control effect; potency is the fitted concentration of half-maximal effect.
# Chain of Cytochrome P450 1A2 (Homo sapiens) (P05177 whole entry, looked up): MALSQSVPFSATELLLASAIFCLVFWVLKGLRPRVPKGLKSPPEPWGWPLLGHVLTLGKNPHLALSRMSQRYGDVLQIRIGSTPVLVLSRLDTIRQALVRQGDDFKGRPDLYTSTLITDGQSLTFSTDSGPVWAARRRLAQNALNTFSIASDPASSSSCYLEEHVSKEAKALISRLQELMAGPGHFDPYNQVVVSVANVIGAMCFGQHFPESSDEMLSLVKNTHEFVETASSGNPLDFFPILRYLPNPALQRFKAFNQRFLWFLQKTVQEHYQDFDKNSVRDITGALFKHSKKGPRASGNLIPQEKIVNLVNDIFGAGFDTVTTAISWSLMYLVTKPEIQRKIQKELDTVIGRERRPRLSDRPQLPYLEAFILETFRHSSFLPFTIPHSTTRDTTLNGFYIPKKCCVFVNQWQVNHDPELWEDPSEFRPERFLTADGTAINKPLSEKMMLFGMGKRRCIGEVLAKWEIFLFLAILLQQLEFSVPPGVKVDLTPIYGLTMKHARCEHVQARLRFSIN
Compound,Potency,"activity change, negative = inhibition"
O=[N+]([O-])c1cccc2cccnc12,36.5 µM (active),
CC(C=O)Cc1ccc2c(c1)OCO2 (stereo not given),6.33 µM (active),
O=C(O)c1ccc2[nH]cc(CCCCN3CC=C(c4ccccc4)CC3)c2c1,,-4.73% [at 53 µM] (inactive)
COP(N)(=S)Oc1ccccc1C(=O)OC(C)C (stereo not given),2 µM (active),
O=CNC(N1CCN(C(NC=O)C(Cl)(Cl)Cl)CC1)C(Cl)(Cl)Cl (stereo not given),,-7.78% (inactive)
COc1cc2c(cc1OC)[C@@]13CCN4CC5=CCO[C@H]6CC(=O)N2[C@H]1[C@H]6[C@H]5C[C@H]43,,-10.7% (inactive)
C=C(C)CN(CC)c1c([N+](=O)[O-])cc(C(F)(F)F)cc1[N+](=O)[O-],31.7 µM (active),
CCOC(=O)CP(=O)(OCC)OCC,,-21.2% (inactive)
CCOP(=S)(OCC)Oc1nc(Cl)n(C(C)C)n1,2.24 µM (active),
CN1CCN(C(=O)O[C@H]2c3nccnc3C(=O)N2c2ccc(Cl)cn2)CC1,27.5 µM (active),
CC(C)CP(=S)(S)CC(C)C,,-21.6% (inactive)
N#CCBr,,-15.8% (inactive)
CCOC(=O)C(c1c(O)c2ccccc2oc1=O)c1c(O)c2ccccc2oc1=O,27.5 µM (active),
CC1(C)CON(Cc2ccccc2Cl)C1=O,31.7 µM (active),
COc1cc(OC)nc(Oc2cccc(Oc3nc(OC)cc(OC)n3)c2C(=O)O)n1,,0.0511% (inactive)
CCCSC(=O)Cl,,-6.94% (inactive)
CCC(C)(C)c1cc(-n2nc3ccccc3n2)c(O)c(C(C)(C)CC)c1,36.1 µM (active),
CCOP(=S)(OCC)SCSP(=S)(OCC)OCC,15.9 µM (active),
Cc1nnc2n1-c1sc(CCC(=O)N3CCOCC3)cc1C(c1ccccc1Cl)=NC2,,0.229% [at 53 µM] (inactive)
CC1COC2(c3ccccc3Cl)c3cc(Cl)ccc3NC(=O)CN12 (stereo not given),,1.42% [at 53 µM] (inactive)

Compound,Potency,"activity change, negative = inhibition"
C=C(C)[C@@H]1CC=C(C=O)CC1,,-27.7% (inactive)
CCS(=O)(=O)CCSP(=O)(OC)OC,,-16.5% (inactive)
COc1cc(OC)nc(Sc2cccc(Cl)c2C(=O)O)n1,,-17.1% (inactive)
Nc1n[nH]c(N)n1,64.4 µM (active),
Cc1ncsc1CCCl,,0.646% [at 53 µM] (inactive)
ClC(Cl)Br,,-20.1% (inactive)
CS(=O)(=O)c1cc(C(F)(F)F)ccc1C(=O)c1cnoc1C1CC1,35.6 µM (active),
N#Cc1ccncc1,,-7.12% (inactive)
N#CC(CCc1ccc(Cl)cc1)(Cn1cncn1)c1ccccc1 (stereo not given),31.7 µM (active),
CN(C)CCc1ccc(O)cc1,,3.64% [at 53 µM] (inactive)
O=NN1CCCCC1,,-4.39% (inactive)
NC(=O)c1cc([N+](=O)[O-])cc([N+](=O)[O-])c1,,-15.2% [at 53 µM] (inactive)
CC(C(=O)c1ccccc1)N(C)C (stereo not given),,-5.7% [at 53 µM] (inactive)
Cc1cc(C)c(C(=O)P(=O)(C(=O)c2c(C)cc(C)cc2C)c2ccccc2)c(C)c1,71 µM (active),
C[C@@H]1CN(C2CCC(C#N)(c3ccc(F)cc3)CC2)CC[C@]1(C(=O)O)c1ccccc1 (stereo not given in full),,-4.2% [at 53 µM] (inactive)
CNCC(=O)c1ccc(O)c(O)c1,,-9.76% [at 53 µM] (inactive)
CCOP(=S)(OCC)Oc1ncn(-c2ccccc2)n1,1.78 µM (active),
CC(Cl)(Cl)[N+](=O)[O-],,-19.2% (inactive)
O=C(Cc1ccccc1)OCc1ccccc1,18 µM (active),
CCCCCCI,,-4.03% (inactive)
